High-throughput results from PubChem.
Compounds with a hit are over-represented: about 12% of the library has one in this group of screens.
L3MBTL1 inh – qHTS Assay for the Inhibitors of L3MBTL1. AID 485360, 2010. 0.66% of 230,000 active. Potency, µM (top dose mostly 57.1 µM), inactives show top-dose activity, negative = inhibition, hits mostly inhibitors. AlphaScreen L3MBTL1–H3K9me1 peptide binding; further: on the % scale 0 is the no-effect control and ±100 the full control effect; nearly all actives have a fitted effect of over 60% in size
Target sequence (Q9Y468 whole entry, looked up): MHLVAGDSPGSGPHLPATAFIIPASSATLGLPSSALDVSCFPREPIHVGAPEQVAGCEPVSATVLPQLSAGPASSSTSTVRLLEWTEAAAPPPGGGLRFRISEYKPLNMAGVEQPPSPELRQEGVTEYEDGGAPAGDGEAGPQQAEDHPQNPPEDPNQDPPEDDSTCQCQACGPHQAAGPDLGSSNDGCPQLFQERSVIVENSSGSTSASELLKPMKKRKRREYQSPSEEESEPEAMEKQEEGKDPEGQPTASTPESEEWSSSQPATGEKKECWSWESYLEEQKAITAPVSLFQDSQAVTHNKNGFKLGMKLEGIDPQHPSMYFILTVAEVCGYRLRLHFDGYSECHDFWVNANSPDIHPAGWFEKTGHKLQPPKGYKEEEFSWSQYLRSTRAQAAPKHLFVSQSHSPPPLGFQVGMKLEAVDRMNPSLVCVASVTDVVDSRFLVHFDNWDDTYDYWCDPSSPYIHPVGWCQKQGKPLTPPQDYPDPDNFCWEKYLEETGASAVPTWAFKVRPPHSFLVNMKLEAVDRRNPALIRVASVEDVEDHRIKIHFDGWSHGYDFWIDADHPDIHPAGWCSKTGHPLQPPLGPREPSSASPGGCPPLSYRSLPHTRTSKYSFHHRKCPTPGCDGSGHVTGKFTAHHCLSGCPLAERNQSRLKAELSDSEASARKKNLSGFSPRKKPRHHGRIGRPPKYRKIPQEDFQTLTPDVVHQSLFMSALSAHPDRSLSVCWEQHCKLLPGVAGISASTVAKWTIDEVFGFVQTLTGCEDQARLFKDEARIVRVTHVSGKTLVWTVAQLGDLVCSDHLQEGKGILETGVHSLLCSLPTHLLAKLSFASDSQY
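L3MBTL1 50 nM + b-AHA-H3(1-15)K9me1 75 nM, 30 min RT; compound added, 30 min RT; streptavidin donor/Ni-chelate acceptor beads 10 ug/mL each final, 30 min RT dark; AlphaScreen read.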
G9a block – qHTS Assay for Inhibitors of Histone Lysine Methyltransferase G9a. AID 504332, 2011. Potency, µM (highest dose often 102 µM), without a hit: top-dose activity, negative = inhibition, usual class: inhibitors. G9a H3K9 monomethylation, AlphaScreen, 2 h. 8.8% of 350,000 active. Histone-lysine N-methyltransferase EHMT2 (Homo sapiens), Q96KQ7; further: on the % scale 0 is the no-effect control and ±100 the full control effect; nearly all actives have a fitted effect of over 75% in size
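Methyltransferase reactions run at room temperature for 2 h (20 nM enzyme, 500 nM biotin-H3K9 peptide, 20 uM SAM) after a 15 min compound preincubation; product detected by AlphaScreen beads and anti-H3K9me1 antibody.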
Sfp inh – qHTS Assay for Inhibitors of Bacillus subtilis Sfp phosphopantetheinyl transferase (PPTase); 4'-phosphopantetheinyl transferase ffp (Bacillus subtilis), Q9F4F7; Biochemical Sfp PPTase activity, qHTS; Potency, µM, without a hit: largest response in the series, negative = inhibition, most hits filed as inhibitors; 3.5% of 310,000 active;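 further: the enzyme is Sfp with the accession as filed and its product quenches rhodamine fluorescence; 0% = enzyme reaction without inhibitor and -100% = no enzyme wells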
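Step 1, compound plus 15 nM Sfp-PPTase, 15 min, room temperature. Step 2, add rhodamine-CoA (5 uM) and BHQ-2-YbbR (12.5 uM). Step 3, read 525/598 nm fluorescence at 0 and 30 min.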
BAZ2B inh – qHTS Assay for Inhibitors of BAZ2B; Bromodomain adjacent to zinc finger domain protein 2B (Homo sapiens), Q9UIF8; AlphaScreen BAZ2B-H3K14Ac peptide displacement; Potency, µM (titrated, usually from 114 µM), for the others: at the top dose activity change, negative = inhibition, usual class: inhibitors; 4.4% of 360,000 active; further: on the % scale 0 is the no-effect control and ±100 the full control effect; nearly all actives have a fitted effect of over 60% in size
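BAZ2B 50 nM plus b-H3(5-23)K14Ac 50 nM, PBS pH 7.4/0.01% Tween-20, 30 min RT; compound added (max 110 uM), 30 min RT; streptavidin donor/Ni-chelate acceptor beads 10 ug/mL final, 20 min dark; AlphaScreen read.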
JMJD2A Tudor – qHTS Assay for Inhibitors of JMJD2A-Tudor Domain; Lysine-specific demethylase 4A (Homo sapiens), O75164; AlphaScreen JMJD2A-Tudor / H3K4me3 peptide binding; Potency, µM (highest dose often 114 µM), for the others: at the top dose activity change, negative = inhibition, usual class: inhibitors; 4.4% of 390,000 active; AID 504339, 2011; further: on the % scale 0 is the no-effect control and ±100 the full control effect; nearly all actives have a fitted effect of over 50% in size
HP1b binding inh – HTS for Inhibitors of HP1-beta Chromodomain Interactions with Methylated Histone Tails; AlphaScreen HP1-beta / biotin-H3K9me3 peptide binding; Potency, µM (highest dose often 114 µM), for inactives: at the top dose activity change, negative = inhibition, actives largely listed as inhibitors; 0.56% of 390,000 active; further: nearly all actives have a fitted effect of over 70% in size
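Compound inhibition of the preformed complex between 50 nM HP1-beta and 50 nM biotinylated H3K9me3 peptide was read by AlphaScreen. Buffer was PBS pH 7.4 with 0.01% Tween-20. Incubations ran 30 min at room temperature, with 10 ug/mL donor/acceptor beads.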
* marks the source's active call; other numbers are inactive results; ? = inconclusive; nt = not tested or not shown; [ ] = dose if it differs, or a comment. The call rests on the fitted dose curve; in most records, active means well fitted curve in the direction sought with a large enough effect; inconclusive means small, poorly fitted or top-dose-only effect, or another doubt; inactive means no such curve, though single readings can be large; an effect the other way counts as inactive or inconclusive. Potency means the concentration at half of the fitted maximal effect.

SMILES | L3MBTL1 inh | G9a block | Sfp inh | BAZ2B inh | JMJD2A Tudor | HP1b binding inh
CC(CCc1ccco1)NC(=O)Nc1cccc(F)c1 (configuration not stated) | -1% | 50µM* | 11% | -28% | -34% | 2%
CCOc1ccc(CCNC(=O)CSCc2nc(-c3cccc(C)c3)oc2C)cc1OCC | nt | -39%[59 µM] | nt | -38% | -33% | 5%
CC(=O)Nc1ccc(Nc2nc3ccc(C)cc3n3nnnc23)cc1 | nt | -5%[59 µM] | nt | -5% | 6% | 30%
C=CCC1(O)CC(c2ccco2)NC(c2ccco2)C1CCC (configuration not stated) | nt | 32µM* | -10% | 50µM* | 4.5µM* | ?
O=C(/C=C\c1ccccc1)Nc1ccc(NC(=O)c2ccco2)cc1 | 7% | -7% | 12% | -9% | 10µM* | ?
CC1CCCN(CC(=O)Nc2ccc(S(=O)(=O)N3CCCCC3)cc2)C1 (configuration not stated) | 6% | -7%[59 µM] | 17% | 6% | -13% | 26%
CCCCC[C@H](O)/C=C/C=C\C/C=C\CCCCC(=O)O | nt | nt | 18% | nt | nt | nt
C=C1N(C)c2cc([N+](=O)[O-])c(N)cc2C1(C)C | nt | 32µM* | -12% | 45µM* | ? | ?
CC(=O)c1ccc(Sc2ccccc2)c([N+](=O)[O-])c1 | -3% | 22µM* | -1% | ? | ? | ?
Cc1ccc(N(Cc2ccccc2)C(=O)c2ccc(F)c(S(=O)(=O)N3CCOCC3)c2)cc1 | -11% | 45µM* | nt | -4% | -17% | -1%
CCCCOC(=O)C1[C@H]2C(=O)N(c3ccccc3CC)C[C@]23C=C[C@H]1O3 (some centres not stated) | -4% | -15%[12.7 µM] | -7% | 8% | -7% | 37%
Cc1cc(/C=C2/C(=O)NN(c3ccccc3)C2=O)c(C)n1-c1ccc(O)cc1 | -4% | -8%[59 µM] | 4% | -6% | -21% | ?
COc1ccc(NC(=O)CC(C)NCCCN2CCCC2=O)cc1 (configuration not stated) | nt | 56µM* | ? | ? | 18µM* | ?
CCc1cc(C(c2cccc(OC)c2)N2CCOCC2)c(NC(=O)c2ccccc2)s1 (configuration not stated) | -13% | 5% | 5% | -31% | -23% | 29%
CCC(C)/C=C/C1=CC2=C(Cl)C(=O)C3(C)OC(=O)C(C(=O)C(C)C(C)O)C3C2=CO1 (configuration not stated) | -19% | ? | 32µM* | ? | -35% | 3%
COc1ccc(-c2nncnn2)cc1 | 18%[11.4 µM] | ? | -8% | 45µM* | ? | -39%
CNC(=O)CSc1nnc(NC(=O)C2CC(=O)N(c3ccccc3OC)C2)s1 (configuration not stated) | nt | 10µM* | 50µM* | -7% | -9% | 50%
CC(=O)c1ccc(NC(=O)CSc2ccc(-c3ccco3)nn2)cc1 | nt | ? | 40µM* | -20% | -12% | 27%
CCOC(=O)c1ccc(-n2c(CN(CC)CC)nc3ccc([N+](=O)[O-])cc3c2=O)cc1 | nt | 10µM* | 22µM* | nt | ? | 23%
O=C(O)/C=C/c1cccnc1 | 9% | 16%[59 µM] | 7% | -3% | -3% | 27%
COc1ccc(/C=N/Nc2nc(C)cc(-c3ccccc3)n2)c(OC)c1 | -5% | -1% | 20% | 3% | -10% | 32%
COc1ccc(N=C2NC(=O)CS2)c([N+](=O)[O-])c1 | -5% | -34% | 9% | -28% | -20% | 13%
CCOc1ccc(/C=C2\SC(=S)N(C(C(=O)O)c3ccccc3)C2=O)cc1OC (configuration not stated) | -18% | ? | 56µM* | ? | -29% | 16%
CCC(=O)Nc1ccc(NC(=S)NC(=O)/C=C/c2ccco2)cc1 | 7%[2.29 µM] | -9%[0.501 µM] | -2% | -31% | ? | -9%
CC(=O)C1=C(O)C(=O)N(C)C1c1ccccc1[N+](=O)[O-] (configuration not stated) | -10% | 11µM* | 71µM* | -18% | ? | ?
SMILES | L3MBTL1 inh | G9a block | Sfp inh | BAZ2B inh | JMJD2A Tudor | HP1b binding inh
CC(C)OCCCNC(=S)Nc1ccc(S(N)(=O)=O)cc1 | 2% | 10µM* | 2.2µM* | -1% | 89µM* | 32µM*
CC(=NNC(=S)N1CCC1)c1ccccn1 | nt | nt | nt | nt | 20µM* | 15%
Cn1nnnc1SCC1=C(C(=O)O)N2C(=O)[C@@H](NC(=O)[C@H](O)c3ccccc3)[C@H]2SC1 | ? | 13µM* | ? | 50µM* | 22µM* | ?
O=C(NCCCc1nc2ccccc2n1CCOc1ccccc1)C1CCCCC1 | nt | nt | nt | nt | -16%[57.1 µM] | 28%[57 µM]
COc1ccc(OC)c(/C=N/n2c(-c3n[nH]c4c3CCC4)n[nH]c2=S)c1 | 42% | nt | -7% | -6% | 6.3µM* | 8%
CC1CCN(S(=O)(=O)c2ccc(NC(=O)C3CSC4(C)CCC(=O)N34)cc2)CC1 (configuration not stated) | ? | ? | nt | ? | 79µM* | 8%
CCCCOc1ccc(C(=O)Nc2cc(-c3cn4cccnc4n3)ccc2OC)cc1 | nt | 12%[59 µM] | nt | -2% | -11% | 17%[57 µM]
COc1ccccc1NC(=O)C(=O)NCC(c1cccnc1)N1CCc2ccccc2C1 (configuration not stated) | nt | ? | nt | ? | -29% | 1%
CN(Cc1ccccc1)S(=O)(=O)c1cc(Br)cc2c1N(C(=O)C1CC1)CC2 | nt | 0%[59 µM] | nt | -2% | 1% | 35%
COC(=O)c1cccc(Nc2ncnc3sccc23)c1 | -5% | 35µM* | -2% | nt | -12% | 54%
Cc1ccc(S(=O)(=O)C2(C(=O)Nc3ccc(Cl)c(C(F)(F)F)c3)CC2)cc1 | nt | 21%[59 µM] | nt | 33% | 12% | 71%
CN(C)c1ccc(NC(=O)CCN2CCN(c3ccccn3)CC2)cc1 | nt | 50µM* | -5% | -29% | -32% | 3%
Cc1cc(C(=O)C(C)Sc2cccc[n+]2[O-])c(C)n1-c1ccc(Cl)cc1 (configuration not stated) | 4% | 40µM* | -4% | -37% | -33% | -14%
O=C(CSc1cn[nH]n1)Nc1nc2ccccc2s1 | nt | 40µM* | 35% | -1% | -13% | 34%
C=C1CCC(O)C/C1=C/C=C1\CCC[C@]2(C)[C@@H]([C@H](C)/C=C/[C@H](C)C(C)C)CC[C@@H]12 (some centres not stated) | nt | ? | 24% | nt | nt | nt
COc1ccc(OC)c(CN2CCC(C(=O)N3CCN(c4ccccc4F)CC3)CC2)c1 | -2% | 10µM* | 0% | ? | 1.4µM* | ?
